The source made the active and inactive calls.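 The calls were made as follows: active = valid curve fit with half-effect dose at most 10 µM and total binding change across doses of 30 points or more; inactive = the rest.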
test: small GTPase nucleotide-binding inhibition, multiplex panel – biochemical, round 1 SAR, Mg buffer, multiplex flow cytometry, selectivity assay for Cdc42 probe extension project, SAR follow-up (AID 588477); conditions: GST-GTPase beads, Bodipy-GTP binding, Rac constitutively active; series mostly up to 100 µM

outcome, inactive:
COc1ccc(C2CC(c3ccccc3)=NN2c2ccc(S(N)(=O)=O)cc2)cc1 (stereo not drawn)
O=C(C#Cc1ccccc1)c1cccc([N+](=O)[O-])c1
NS(=O)(=O)c1ccc(N2N=C(c3ccccc3)CC2c2ccccc2)cc1 (stereo not drawn)

From PubChem BioAssay AID588477 (NMMLSC, 2011)
